Measurements reported in PubChem BioAssay (EPA / NIEHS).
Calls of active or inactive are those of the source. The calls were made as follows: active = hit-call score of the fitted dose curve at least 0.9, where 1 is the maximum; inactive = score below 0.9.

Tests used:
Settings in all cases: mRNA level, 48 h; actives raise or lower the signal
[1] = read-out: Lipoprotein lipase (LPL), LPL (gene 4023); test: LTEA_HepaRG_LPL: Life Technologies and Expression Analysis (LTEA) Assay for Lipoprotein lipase (LPL) using HepaRG (AID 2283515)
Method in brief: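 Differentiated human HepaRG cells in serum-free induction medium were exposed in duplicate for 48 h to eight half-log concentrations (top 100 uM) in 0.5% DMSO. LPL mRNA was quantified by TaqMan qRT-PCR, normalized to ACTB, GAPDH and POLR2A.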

[2] = read-out: MicroRNA 122 (MIR122), gene 406906; test: LTEA_HepaRG_MIR122: Life Technologies and Expression Analysis (LTEA) Assay for MicroRNA 122 (MIR122) using HepaRG (AID 2283516); also: the transcript read is the microRNA miR-122
Method in brief: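 HepaRG, 48 h exposure, 8-pt half-log from 100 uM, 0.5% DMSO; TaqMan qRT-PCR; bidirectional fit vs DMSO.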

[3] = read-out: matrix metalloproteinase-10 (MMP10), MMP10 (gene 4319); test: LTEA_HepaRG_MMP10: Life Technologies and Expression Analysis (LTEA) Assay for matrix metalloproteinase-10 (MMP10) using HepaRG (AID 2283517)
Method in brief: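 HepaRG, collagen I, ~100,000 cells/well; serum-free induction medium; 48 h exposure, duplicate, 8-pt half-log to 100 uM, 0.5% DMSO. Readout: TaqMan qRT-PCR, normalized to ACTB/GAPDH/POLR2A; bidirectional fit vs DMSO.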

MYC, MYC (gene 4609) = test: LTEA_HepaRG_MYC: Life Technologies and Expression Analysis (LTEA) Assay for MYC using HepaRG (AID 2283518)
Method in brief: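 Expression changes were scored by TaqMan qRT-PCR with ACTB, GAPDH and POLR2A normalization. Cultures in serum-free induction medium received duplicate 8-point concentration series, highest 100 uM, for 48 h; DMSO (0.5%) served as baseline.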

[4] = read-out: matrix metalloproteinase-3 (MMP3), MMP3 (gene 4314); test: LTEA_HepaRG_MMP3: Life Technologies and Expression Analysis (LTEA) Assay for matrix metalloproteinase-3 (MMP3) using HepaRG (AID 2283519)
Method in brief: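 Differentiated human HepaRG cells, plated 48 h on collagen I, were exposed in duplicate for 48 h in serum-free induction medium to eight half-log concentrations up to 100 uM in 0.5% DMSO. MMP3 mRNA was quantified by TaqMan qRT-PCR, normalised to ACTB, GAPDH and POLR2A.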

[5] = read-out: Paternally Expressed 10 (PEG10), PEG10 (gene 23089); test: LTEA_HepaRG_PEG10: Life Technologies and Expression Analysis (LTEA) Assay for Paternally Expressed 10 (PEG10) using HepaRG (AID 2283520);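 as to AC50: PEG10 transcript by qRT-PCR normalised to ACTB GAPDH and POLR2A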
Method in brief: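 Chemicals tested on HepaRG cells for 48 h, highest concentration 100 uM. PEG10 expression assessed by qRT-PCR relative to DMSO control.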

[6] = read-out: Protein phosphatase 2A (PPP2R4), PTPA (gene 5524); test: LTEA_HepaRG_PPP2R4: Life Technologies and Expression Analysis (LTEA) Assay for Protein phosphatase 2A (PPP2R4) using HepaRG (AID 2283522)
Method in brief: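 Gene-expression endpoint in HepaRG hepatic cells: 48 h treatment across eight half-log concentrations up to 100 uM in 0.5% DMSO. PPP2R4 mRNA by qRT-PCR, normalized to three endogenous control genes.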

[7] = read-out: Phosphatase and tensin (PTEN), PTEN (gene 5728); test: LTEA_HepaRG_PTEN: Life Technologies and Expression Analysis (LTEA) Assay for Phosphatase and tensin (PTEN) using HepaRG (AID 2283523)
Method in brief: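 Differentiated human HepaRG cells, plated 48 h then switched to serum-free induction medium, were exposed in duplicate for 48 h to eight half-log concentrations up to 100 uM in 0.5% DMSO. PTEN mRNA measured by TaqMan qRT-PCR, normalized to ACTB/GAPDH/POLR2A, bidirectional fit versus DMSO.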

[8] = read-out: solute carrier (SLC22A1), SLC22A1 (gene 6580); test: LTEA_HepaRG_SLC22A1: Life Technologies and Expression Analysis (LTEA) Assay for solute carrier (SLC22A1) using HepaRG (AID 2283524)
Method in brief: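 Human HepaRG cells were plated 48 h, switched to serum-free induction medium, then exposed in duplicate for 48 h to 8-point half-log series from 100 uM in 0.5% DMSO. SLC22A1 mRNA measured by qRT-PCR, normalized to ACTB/GAPDH/POLR2A, fitted bidirectionally versus DMSO.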

[9] = read-out: Pyruvate Dehydrogenase Kinase 4 (PDK4), PDK4 (gene 5166); test: LTEA_HepaRG_PDK4: Life Technologies and Expression Analysis (LTEA) Assay for Pyruvate Dehydrogenase Kinase 4 (PDK4) using HepaRG (AID 2283525)
Method in brief: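 Differentiated human HepaRG cells, pre-cultured 48 h, were exposed in duplicate for 48 h in serum-free induction medium to eight half-log concentrations up to 100 uM in 0.5% DMSO. PDK4 mRNA was quantified by qRT-PCR, normalized to ACTB, GAPDH and POLR2A, bidirectional fitting versus DMSO.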

[10] = read-out: NAD(P)H dehydrogenase [quinone] 1 (NQO1), NQO1 (gene 1728); test: LTEA_HepaRG_NQO1: Life Technologies and Expression Analysis (LTEA) Assay for NAD(P)H dehydrogenase [quinone] 1 (NQO1) using HepaRG (AID 2283526)
Method in brief: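 Human HepaRG hepatic cells received chemicals for 48 h in serum-free induction medium with 0.5% DMSO, up to 100 uM. Expression was assessed by TaqMan qRT-PCR against housekeeping controls and fitted bidirectionally against DMSO.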

[11] = read-out: Nuclear factor erythroid 2-related factor 2 (Homo sapiens) (UniProt Q16236); test: LTEA_HepaRG_NFE2L2: Life Technologies and Expression Analysis (LTEA) Assay for Nuclear factor erythroid 2-related factor 2 (NFE2L2) Transcription Factor using HepaRG (AID 2283527)
Method in brief: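 Differentiated human HepaRG cells in serum-free induction medium were exposed for 48 h to eight concentrations (top 100 uM, half-log dilutions, 0.5% DMSO), in duplicate. NFE2L2 mRNA was quantified by TaqMan qRT-PCR, normalized to ACTB, GAPDH and POLR2A, with bidirectional fitting versus DMSO.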

[12] = read-out: succinate dehydrogenase complex iron sulfur subunit B (SDHB), SDHB (gene 6390); test: LTEA_HepaRG_SDHB: Life Technologies and Expression Analysis (LTEA) Assay for succinate dehydrogenase complex iron sulfur subunit B (SDHB) using HepaRG (AID 2283528)
Method in brief: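 SDHB transcript level read by TaqMan qRT-PCR, housekeeping-normalised (ACTB, GAPDH, POLR2A), after 48 h chemical treatment of plated HepaRG cells; eight concentrations top 100 uM, half-log steps, 0.5% DMSO, duplicates; fitted both directions against DMSO.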

[13] = read-out: Signal transducer and activator of transcription 3 (Homo sapiens) (UniProt P40763); test: LTEA_HepaRG_STAT3: Life Technologies and Expression Analysis (LTEA) Assay for Signal transducer and activator of transcription (STAT3) using HepaRG (AID 2283529)
Method in brief: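 Differentiated human HepaRG cells in serum-free induction medium were exposed in duplicate for 48 h to eight half-log concentrations up to 100 uM in 0.5% DMSO. STAT3 mRNA was quantified by TaqMan qRT-PCR, normalized to ACTB, GAPDH and POLR2A, and fitted bidirectionally against DMSO.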

[14] = read-out: solute carrier (SLCO1B1), SLCO1B1 (gene 10599); test: LTEA_HepaRG_SLCO1B1: Life Technologies and Expression Analysis (LTEA) Assay for solute carrier (SLCO1B1) using HepaRG (AID 2283530)
Method in brief: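 Human HepaRG cultures treated for 48 h with an eight-concentration half-log series topping at 100 uM; SLCO1B1 measured by qRT-PCR and fitted bidirectionally relative to DMSO.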

[15] = read-out: sulfotransferase 2A1 (SULT2A1), SULT2A1 (gene 6822); test: LTEA_HepaRG_SULT2A1: Life Technologies and Expression Analysis (LTEA) Assay for sulfotransferase 2A1 (SULT2A1) using HepaRG (AID 2283531)
Method in brief: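 Gene-expression endpoint in a human liver cell line: SULT2A1 mRNA change after 48 h chemical treatment, curves fitted in both directions relative to 0.5% DMSO vehicle. Concentrations spanned eight half-log steps from 100 uM.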

[16] = read-out: Transforming Growth Factor (TGFB1), TGFB1 (gene 7040); test: LTEA_HepaRG_TGFB1: Life Technologies and Expression Analysis (LTEA) Assay for Transforming Growth Factor (TGFB1) Transporter using HepaRG (AID 2283533)
Method in brief: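 Eight-point concentration-response (max 100 uM, half-log) in HepaRG under serum-free induction conditions, 48 h. TGFB1 mRNA by qRT-PCR, housekeeping-normalized.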

[17] = read-out: Nuclear factor NF-kappa-B p105 subunit (Homo sapiens) (UniProt P19838); test: LTEA_HepaRG_NFKB1: Life Technologies and Expression Analysis (LTEA) Assay for Nuclear Factor Kappa B Subunit 1 (NFKB1) using HepaRG (AID 2283521)
Method in brief: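 NFKB1 transcript was measured by TaqMan qRT-PCR on Fluidigm arrays, normalised to three housekeeping genes and fitted in both directions against 0.5% DMSO. HepaRG cells were dosed in duplicate for 48 h in serum-free induction medium, eight half-log steps from 100 uM.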

Measured: AC50

Sequence of Nuclear factor erythroid 2-related factor 2 (Homo sapiens) (Q16236 whole entry, looked up): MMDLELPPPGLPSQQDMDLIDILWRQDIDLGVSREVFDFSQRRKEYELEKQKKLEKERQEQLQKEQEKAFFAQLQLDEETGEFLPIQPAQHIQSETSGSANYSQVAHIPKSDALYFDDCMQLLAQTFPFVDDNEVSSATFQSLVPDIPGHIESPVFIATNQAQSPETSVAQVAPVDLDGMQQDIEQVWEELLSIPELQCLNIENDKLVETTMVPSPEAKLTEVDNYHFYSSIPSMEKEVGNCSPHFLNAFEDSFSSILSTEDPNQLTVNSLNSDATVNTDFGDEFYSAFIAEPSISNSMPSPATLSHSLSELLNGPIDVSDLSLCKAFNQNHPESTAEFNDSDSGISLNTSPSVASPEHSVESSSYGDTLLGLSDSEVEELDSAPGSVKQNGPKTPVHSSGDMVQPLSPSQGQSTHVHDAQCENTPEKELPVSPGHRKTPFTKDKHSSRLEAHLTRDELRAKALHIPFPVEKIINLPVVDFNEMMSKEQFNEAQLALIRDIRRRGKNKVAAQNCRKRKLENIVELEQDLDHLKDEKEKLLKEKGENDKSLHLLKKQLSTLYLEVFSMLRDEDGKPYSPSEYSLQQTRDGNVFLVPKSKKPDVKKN
Sequence of Nuclear factor NF-kappa-B p105 subunit (Homo sapiens) (P19838 whole entry, looked up): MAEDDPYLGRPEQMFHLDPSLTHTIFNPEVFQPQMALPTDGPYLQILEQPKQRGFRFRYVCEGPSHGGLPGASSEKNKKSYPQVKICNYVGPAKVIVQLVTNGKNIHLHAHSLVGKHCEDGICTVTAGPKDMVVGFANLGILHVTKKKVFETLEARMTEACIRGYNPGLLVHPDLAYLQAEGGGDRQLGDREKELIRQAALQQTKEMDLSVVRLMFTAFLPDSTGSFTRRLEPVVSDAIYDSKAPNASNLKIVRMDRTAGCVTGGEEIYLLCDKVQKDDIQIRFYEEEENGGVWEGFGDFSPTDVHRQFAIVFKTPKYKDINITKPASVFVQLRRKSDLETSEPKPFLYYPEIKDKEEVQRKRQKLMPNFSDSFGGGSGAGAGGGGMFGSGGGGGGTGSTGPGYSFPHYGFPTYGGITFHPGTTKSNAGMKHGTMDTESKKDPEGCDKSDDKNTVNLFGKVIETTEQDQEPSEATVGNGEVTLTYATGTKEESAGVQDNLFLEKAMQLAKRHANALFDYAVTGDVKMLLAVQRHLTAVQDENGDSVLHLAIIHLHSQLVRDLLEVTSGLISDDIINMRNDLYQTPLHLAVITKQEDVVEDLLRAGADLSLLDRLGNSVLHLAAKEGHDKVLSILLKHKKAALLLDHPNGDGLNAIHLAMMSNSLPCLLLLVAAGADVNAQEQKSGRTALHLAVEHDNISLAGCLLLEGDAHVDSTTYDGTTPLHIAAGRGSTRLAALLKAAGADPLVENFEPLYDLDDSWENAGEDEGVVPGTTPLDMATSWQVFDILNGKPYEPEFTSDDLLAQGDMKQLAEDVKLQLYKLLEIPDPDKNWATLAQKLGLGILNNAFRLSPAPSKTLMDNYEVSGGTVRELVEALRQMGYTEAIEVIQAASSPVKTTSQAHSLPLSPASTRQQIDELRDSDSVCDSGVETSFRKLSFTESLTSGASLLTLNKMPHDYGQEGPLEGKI
Sequence of Signal transducer and activator of transcription 3 (Homo sapiens) (P40763 whole entry, looked up): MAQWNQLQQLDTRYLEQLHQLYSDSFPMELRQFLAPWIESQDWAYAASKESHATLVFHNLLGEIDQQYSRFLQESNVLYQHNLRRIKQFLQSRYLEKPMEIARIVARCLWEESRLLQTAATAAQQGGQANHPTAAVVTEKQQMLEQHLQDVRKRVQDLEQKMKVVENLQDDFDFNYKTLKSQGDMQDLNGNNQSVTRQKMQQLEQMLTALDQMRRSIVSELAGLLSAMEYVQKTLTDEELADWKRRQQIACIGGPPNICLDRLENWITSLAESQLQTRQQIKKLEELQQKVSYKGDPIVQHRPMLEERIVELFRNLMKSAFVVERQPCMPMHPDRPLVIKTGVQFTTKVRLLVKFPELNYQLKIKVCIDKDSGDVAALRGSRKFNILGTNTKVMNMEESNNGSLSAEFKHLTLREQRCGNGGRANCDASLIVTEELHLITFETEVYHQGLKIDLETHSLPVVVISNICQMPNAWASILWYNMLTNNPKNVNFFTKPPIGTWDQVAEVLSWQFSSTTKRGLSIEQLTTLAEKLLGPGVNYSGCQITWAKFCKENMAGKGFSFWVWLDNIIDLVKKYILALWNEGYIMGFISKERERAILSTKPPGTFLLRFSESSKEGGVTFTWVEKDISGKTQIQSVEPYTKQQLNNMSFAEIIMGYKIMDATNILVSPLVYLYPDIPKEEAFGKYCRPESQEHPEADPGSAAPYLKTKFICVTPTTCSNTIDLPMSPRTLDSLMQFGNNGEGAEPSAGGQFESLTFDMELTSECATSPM

CCOP(=O)(OCC)Oc1cc(C)nc(C(C)C)n1
not listed: [17]
inactive: all other assays above

CCc1cccc(C)c1N(C(=O)CCl)C(C)COC (configuration not stated)
not listed: MYC, MYC (gene 4609) | [9]
inactive: all other assays above

CCOP(=O)(NC(C)C)Oc1ccc(SC)c(C)c1 (configuration not stated)
active: [5] 50 µM
not listed: [9]
inactive: all other assays above

COc1ccc(C(=CC(=O)N2CCOCC2)c2ccc(Cl)cc2)cc1OC
active: [5] 4.02 µM
not listed: [9]
inactive: all other assays above
